Sampled rows, rich in hits. Any-hit rate of the full collection: about 3.1%.
Rin1-Abl PPI inh – inhibitors of Rin1-Abl protein binding, primary screen, biochemical, TR-FRET; Tyrosine-protein kinase ABL1 (Homo sapiens) + Ras and Rab interactor 1 (Homo sapiens), …; inhibition, % at 7.35 µM; 360,000 tested, 0.4% active; AID 588664, 2011; in the data active means inhibition above about 5%, passing the limit was not always enough
UHRF1 MBD2 ctr – UHRF1 methylated DNA binding inhibitors, primary screen, counter-screen for MBD2 inhibitor project, biochemical, TR-FRET, human UHRF1, single concentration; E3 ubiquitin-protein ligase UHRF1 (Homo sapiens), Q96T88; 370,000 tested, 0.75% active; UHRF1 binding to methylated oligo; AID 687016, 2013; inhibition, % at 4.4 µM;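 further: UHRF1 SRA domain binding a hemimethylated CpG hairpin DNA probe; 0% = median of test compound wells and 100% = reference inhibitor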
proKLK7 act – proKLK7 zymogen activators, primary screen, biochemical, fluorescence intensity. 370,000 tested, 0.9% active. activation, % at 7 µM. Kallikrein-7 (Homo sapiens), P49862. purified proKLK7, EDANS-DABCYL substrate fluorescence; 100% is mature enzyme control, 0% vehicle. AID 652039, 2013;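 active means activation above the mean of all tested compounds plus 3 SD, computed per campaign excluding outliers beyond control limits, cut at about 13% in these data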
MBD2 DNA inh – inhibitors of MBD2 binding to methylated DNA, primary screen, biochemical, TR-FRET, DNA-binding domain, human | Methyl-CpG-binding domain protein 2 (Homo sapiens), Q9UBB5 | MBD2 binding to methylated oligonucleotide | inhibition, % at 4.4 µM | 370,000 tested, 0.31% active | AID 686964, 2013; in the data active means inhibition above about 13%
Target sequence (Q9UBB5 whole entry, looked up, the tested form may be a part): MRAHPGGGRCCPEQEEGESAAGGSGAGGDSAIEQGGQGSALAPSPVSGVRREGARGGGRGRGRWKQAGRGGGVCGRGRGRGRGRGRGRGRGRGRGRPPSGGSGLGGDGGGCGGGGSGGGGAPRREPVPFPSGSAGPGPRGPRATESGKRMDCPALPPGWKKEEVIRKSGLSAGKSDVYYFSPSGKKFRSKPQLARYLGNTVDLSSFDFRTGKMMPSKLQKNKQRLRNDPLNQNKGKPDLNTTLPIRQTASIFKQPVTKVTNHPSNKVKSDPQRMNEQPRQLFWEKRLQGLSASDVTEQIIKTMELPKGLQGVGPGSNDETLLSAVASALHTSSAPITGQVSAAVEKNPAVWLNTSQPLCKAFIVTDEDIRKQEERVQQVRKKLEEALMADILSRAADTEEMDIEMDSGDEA
Neddyl block – inhibitors of cullin neddylation, primary screen, biochemical, TR-FRET, uHTS, NAE and Ubc12; calls only at 25 µM; NEDD8-conjugating enzyme Ubc12 (Homo sapiens) + NEDD8-activating enzyme E1 regulatory …; 360,000 tested, 0.58% active; in the data active means inhibition above about 36%
LEDGF integ inh – blockers of LEDGF/p75-dependent integrase strand transfer – biochemical, TR-FRET, high throughput, primary screen. TR-FRET IN-LEDGF/p75 DNA integration, Eu/Cy5. 370,000 tested, 0.64% active. inhibition, % at 3.7 µM. HIV-1 integrase (with human LEDGF/p75);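 active means inhibition above the screen-wide mean plus 3 SD, cut at about 13% in these data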;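 further: signal is the Cy5 over europium emission ratio at 671 and 618 nm; 0% = plate median of compound wells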
UHRF1 ctr MBD2 – UHRF1 methylated DNA binding inhibitors, counter-screen for MBD2 inhibitor project, biochemical, TR-FRET, human UHRF1; shares compounds with MBD2 DNA inh; UHRF1 binding to methylated oligonucleotide; inhibition, % at 4.4 µM; 1,000 tested, 25% active;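 further: UHRF1 SRA domain binding a labeled hemimethylated CpG hairpin DNA; 0% = vehicle only and 100% = reference inhibitor with vehicle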
MBD2 DBD conf – inhibitors of MBD2 binding to methylated DNA, confirmation, biochemical, TR-FRET, DNA-binding domain, human; TR-FRET MBD2-DBD binding to methylated oligonucleotide; shares compounds with MBD2 DNA inh; inhibition, % at 4.4 µM; AID 720531, 2013; 1,000 tested, 26% active; in the data active means inhibition above about 14%
Starred values were filed as active, the others as inactive; i = inactive; / = not tested or not shown. Unless noted, no stated cut-off is given here; in the data, active means inhibition above about 21%; inactive means the rest.

SMILES | Rin1-Abl PPI inh | UHRF1 MBD2 ctr | proKLK7 act | MBD2 DNA inh | Neddyl block | LEDGF integ inh | UHRF1 ctr MBD2 | MBD2 DBD conf
CCOC(=O)c1c(NC(=O)C2CCCCC2)sc2c1CCN(C(C)C)C2 | -4 | 2 | 0 | 16* | i | 0 | 5 | 5
Cc1nn2c(-c3ccc(Cl)cc3)nnc2s1 | -2 | -16 | 0 | 14* | i | 0 | 4 | 5
CCN(CC)Cc1c(C)[nH]c2ccc(NC(C)=O)cc2c1=O | 1 | 2 | 1 | 6 | i | 0 | / | /
O=S(=O)(NCC1CCCO1)c1ccc2oc3ccc(S(=O)(=O)NCC4CCCO4)cc3c2c1 (configuration not stated) | -2 | -2 | 0 | 18* | i | 2 | 12 | 3
COC(=O)[C@]12C[C@H](CC(=O)NCCCN3CCCC3=O)C(=O)N(Cc3ccc(Cl)cc3Cl)C1=C[C@H](C1CCCC1)O[C@@H]2C | / | 0 | 0 | 15* | / | -4 | 13 | 3
Cc1onc(-c2ccccc2)c1C(=O)N1CCN(C(=O)C(=O)c2cccc(C(F)(F)F)c2)CC1 | / | 1 | 0 | 7 | / | -2 | / | /
Cc1ccc(S(=O)(=O)N2CCCCC2)cc1NC(=O)CSc1ncccn1 | 2 | -1 | 0 | 1 | i | 0 | / | /
COc1ccc(NC(=O)c2cccs2)cc1C(=O)N1CCN(c2ccccc2)CC1 | 1 | 1 | 0 | 24* | i | -2 | 9 | 2
COc1ccc2c(CC(=O)N3CCN(S(=O)(=O)c4ccc(F)cc4)CC3)coc2c1 | 2 | 7 | -1 | 73* | i | 8 | 12 | 6
CCOC(=O)[C@]12CCCC=C1N(CCCOC)C(=O)[C@@H]2CC(=O)N1CCSCC1 | / | -2 | 0 | 1 | / | 10 | / | /
O=C(N/N=C\c1ccccc1OCc1ccccc1)c1ccco1 | -1 | 9 | 0 | 3 | i | -3 | / | /
Cc1c(CCC(=O)O)c(=O)oc2cc3occ(C(C)(C)C)c3cc12 | -1 | -1 | 7 | -1 | / | 2 | / | /
N#Cc1sc2nc(N3CCCCC3)c3c(c2c1N)CCCC3 | 0 | -2 | 0 | -2 | i | 2 | / | /
C/C=C/C=[N+](\[O-])C(C)/C(=N/O)c1ccc(F)cc1 (configuration not stated) | -3 | 5 | 0 | 14* | i | 1 | 1 | 1
O=C(Cc1cccs1)N(Cc1cccs1)C1(C(=O)NC2CCCC2)CCCCC1 | -6 | 24* | 0 | 13* | i | 4 | 2 | 4
O=C(COC(=O)c1ccccc1-n1cnnn1)c1ccc(F)cc1 | -2 | -5 | 0 | 1 | i | -5 | / | /
CC(=O)Nc1cc(-c2cccc(C(=O)N(C)C)c2)cn2c(-c3ccc(C(C)=O)cc3)cnc12 | -8 | -3 | -5 | 14* | i | -2 | 8 | 5
COC(=O)C1=C(C)OC(N)=C(C#N)C1c1cccnc1 (configuration not stated) | -4 | -4 | 0 | 2 | i | -2 | / | /
CCOc1ccccc1NC(=O)CCCNC(=O)c1ccc(Cl)cc1 | 1 | -1 | 0 | 9 | i | 3 | / | /
COc1ccc(Cc2c(C3CCCCC3)nc3ccc(C)cn23)c(C)c1 | / | 25* | -1 | 18* | / | -1 | 5 | 6

Bioassay records: PubChem BioAssay, several laboratories
